aSyn UTR act = Activators via SNCA 5'UTR binding, MLPCN; activity score, % (tested at 7.5 µM), hits read low; AID 1814, 2009; alpha-synuclein 5'UTR reporter, activators screen; 300,000 tested, 7.1% active; in the data active = activity score below about -60%
A number is an active result; . = inactive. Only a sample is shown.

SMILES	aSyn UTR act
O=C(CSC(=S)N1CCSCC1)c1ccc(Cl)cc1	-152
Nc1ccc(Oc2cc(N)cc(Oc3ccccc3)c2)cc1	-173
COc1ccc(OC)c(/C=N/N(C)c2ccccc2)c1	-187.4
COc1cccc(C=Nc2ccccc2C(=O)Nc2ccccc2)c1O	-70.9
O=c1c2[nH]c3ccccc3c2ncn1CCC1=CCCCC1	-121
Cc1ccc(-n2c(C)cc(/C=C3\SC(=O)NC3=O)c2C)cc1	-174.5
Cc1nn(-c2ccccc2)c(N)c1N=Nc1ccc2ccccc2c1	-242
O=C(c1cc(-c2ccc3c(c2)OCO3)on1)N1CCN(c2ccccc2)CC1	-245.0
O=C(c1cc(COc2cccc(C(F)(F)F)c2)on1)N1C[C@H]2CC[C@H]1C2	-117
Cc1ccccc1NC(=O)Nc1ccc(C(F)(F)F)cc1	-100
CCCCCCn1cnc2c(oc3nc4c(cc32)CCCC4)c1=O	-108.2
Cc1nc2ccccn2c1C(=O)/C=C/c1ccc(F)cc1	-83.4
O=c1c2ccccc2c(-c2ccc(O)cc2)nn1-c1cccc(C(F)(F)F)c1	.
O=C(NCCSCc1ccco1)Nc1ccc(Cl)cc1	-134
Cc1nn(-c2ccccc2)c(Cl)c1/C=N/NC(=O)c1[nH]ncc1Br	-67
CN(C)CC(CCC(CN(C)C)C(O)(c1ccccc1)c1ccccc1)C(O)(c1ccccc1)c1ccccc1 (stereo not given)	.
COc1ccc(-n2c(C)cc(/C=C3\SC(=O)NC3=O)c2C)cc1	-145.9
CCc1ccc(NC(=O)Nc2cccs2)cc1	-169
C/C(=N\NC(=O)c1ccc(CN2CCOCC2)cc1)c1ccc(NC(=O)c2ccccc2)cc1	-77
CCOc1ccc(S(=O)(=O)N(CC(=O)N/N=C/c2ccc(-c3ccc([N+](=O)[O-])cc3)o2)c2ccccc2)cc1	-72
NC(=O)C1CC(=O)N(c2ccc(OCc3ccc([N+](=O)[O-])cc3)cc2)C1 (stereo not given)	-128
Cc1ccc2nc(-c3ccc(NS(=O)(=O)c4ccccc4)cc3)sc2c1	-85
COc1ccccc1N1CCN(/N=C/c2cccc(O)c2)CC1	-111.5
COCCNC(=O)COc1ccc(Br)cc1Cl	-68.1
Clc1ccc2nnnc(-c3ccccc3)c2c1	-375
SMILES	aSyn UTR act
CCOC(=O)C1(C)C=C(Nc2cccc(OC)c2)C(=O)N1c1ccccc1 (stereo not given)	-79
CCOC(=O)c1ccc(N/C=C/C(=O)c2ccccc2)cc1	-188
Cn1c(O)c(C=Nc2ccc(Br)cc2)sc1=O	-173
O=C(CSc1nnc2ccccn12)Nc1ncc(Cl)cc1Cl	-78
O=C(Cn1cc(SCc2ccc(Cl)cc2)c2ccccc21)N1CCOCC1	-90
N/C(=N\OC(=O)C1CCCCC1)c1ccc(Br)cc1	-217.3
O=C(NCC1CCCO1)c1sc2ccccc2c1Cl (stereo not given)	-105.6
CC(C)c1ccc(CNNC(=O)c2ccccc2)cc1	-105
O=C(Nc1nc(-c2ccccn2)cs1)c1cccc(-n2cnnn2)c1	.
CCOc1cnc(-c2ccc(Cl)cc2)o1	-105.1
O=C(NC1=NCCS1)c1ccc(C(F)(F)F)cc1	-122.5
Cc1ccc(NC(=O)c2cc3cc(OC(F)(F)F)ccc3[nH]2)cc1	-77
O=C(Nc1ccc(Cl)c(Cl)c1)OCc1cncs1	-97
Cc1ccc2c(c1)C1CN(C)CCC1N2C(=O)COc1ccc(N(C)C(=O)C(C)(C)C)cc1 (stereo not given)	-67
O=C(N=C1N=C2C=CC=CN2Cc2ccccc21)c1ccc(S(=O)(=O)N2CCOCC2)cc1	-143
O=C(Nc1cccc(-c2csc(Nc3ccc(Cl)cc3)n2)c1)c1cccc(C(F)(F)F)c1	-71
O=C(NC(=S)Nc1ccc(N2CCCCC2)cc1)c1ccc2c(c1)OCCO2	-125
CC(=O)Oc1ccccc1/C=C/c1ccc2ccccc2[n+]1C	-62.5
Cc1ccc(NC(=O)NCc2cccn2C)cc1C	-124
O=C(Nc1ccc2nc3ccccc3nc2c1)c1ccccc1	-97
N#C/C(=C\c1ccccc1O)C(=O)Nc1cccnc1	-107
COc1cccc(OCc2cc(/C=N/Nc3ccc(C(=O)O)cc3)ccc2OC)c1	-92
Cc1ccc(C)c(-c2nnc(NC(=O)c3ccc([N+](=O)[O-])o3)o2)c1	-62.9
CN(c1ccccc1)c1ccc(/C=N/N2CCOCC2)cc1	-156
COc1cccc(NC(=O)CNC(=O)c2ccccc2)c1	-66
SMILES	aSyn UTR act
CCOc1ccc(C(=O)CCCC(=O)c2ccc(OCC)cc2)cc1	-82
CNC(=O)c1ccc(NC(=O)/C=C/c2cccc(F)c2)cc1	-98
Cc1ccc(NC(=O)Nc2cccs2)cc1	-130
O=C(CSc1ccc(-c2ccccc2)nn1)Nc1ccc2c(c1)OCCO2	-148
Cc1nn(-c2ccccc2)c(Cl)c1/C=N/NC(=O)c1ccccc1F	-89
COc1ccc(C(=O)Cc2cc3cccc(OC)c3oc2=O)cc1	-79
CCN(CC)C(=O)CSC(=Nc1ccccc1F)NC#N	-108.7
COc1ccc(OCc2cccc(C(=O)Nc3cc(C)on3)c2)cc1	.
COCn1c(-c2cccc(Br)c2)nc2ccccc21	-63.3
Clc1ccc(Sc2cnc3ccccc3n2)cc1	-75
COc1cc(/C=N/Nc2nc3ccccc3s2)ccc1OC(=O)c1ccccc1F	-387
O=C(Nc1nnc(-c2ccccc2Cl)s1)c1ccccc1F	-173
O=C(/C=C/c1ccccc1)C1=C(O)C(=O)N(CCO)C1c1ccccc1[N+](=O)[O-] (stereo not given)	-62.5
C/C(=N/NC(=O)C(O)(c1ccccc1)c1ccccc1)c1ccc([N+](=O)[O-])o1	-66.1
CC(=O)c1ccc(NC(=O)c2ccc([N+](=O)[O-])o2)cc1	-355
Cc1nc(-c2ccccc2)sc1C1(C)CC(c2ccccc2F)=NO1 (stereo not given)	-76

Compound activity deposited in PubChem by Broad Institute.
